Screens: PubChem BioAssay, Broad Institute
CDK5 inh = inhibitors of human CDK5/p35 kinase; Q00535+Q15078; Recombinant CDK5/p35, ADP-Glo luminescence, 60 min; inhibition, % at 10 µM; 0.01% of 330,000 active; AID 488839;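 active = highest replicate inhibition of at least 50% and at least 75% of replicates reaching 50%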;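 note: plate controls were DMSO neutral control for no effect and GW8510 at 10 µM for full effect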
FGF22 binding = FGF22 (human) thermal shift binding; activity (Tm shift, normalised), % at 9.99 µM; recombinant FGF22 thermal shift, SYPRO orange fluorescence; percent of sucrose octasulfate shift, DMSO zero; 1.5% of 340,000 active;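 active = mean Tm shift, scaled 0 neutral to 100 positive control, at about 1.3% or above, every replicate too, limit read from the data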
Target sequence (Q9HCT0 whole entry, looked up): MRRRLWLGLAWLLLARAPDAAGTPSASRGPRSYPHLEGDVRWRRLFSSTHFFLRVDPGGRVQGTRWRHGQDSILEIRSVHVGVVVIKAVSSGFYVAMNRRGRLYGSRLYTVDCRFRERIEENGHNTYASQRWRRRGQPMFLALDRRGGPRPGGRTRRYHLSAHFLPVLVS
PglD DTNB = PglD (C. jejuni) enzyme inhibition. purified PglD enzyme, DTNB colorimetric CoA detection. inhibition, % at 12.5 µM. 0.098% of 360,000 active; in the data active = inhibition above about 16%, passing the limit was not always enough
PvdQ inh = blocks Pseudomonas aeruginosa PvdQ acylase activity; AID 488965; purified PvdQ acylase, fluorescence plate reader; inhibition, % at 10 µM; 0.063% of 340,000 active; in the data active = inhibition above about 30%, passing the limit was not always enough;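 note: 0% = vehicle neutral wells and 100% = reference inhibitor wells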
dFosB activator = enhances mouse delta FosB homodimer DNA binding. P13346. purified delta FosB, TAMRA-CDK5 oligo fluorescence polarization; percent of positive-control signal above neutral wells. activation, % at 25 µM. 0.99% of 340,000 active. AID 493131;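 active = mean activation above about 17%, with every replicate also reaching it, limit read from the data, passing the limit was not always enough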
SIRT5 block = blocks human SIRT5 desuccinylation of peptide; Q9NXA8; Purified SirT5, succinyl-peptide AMC, trypsin-coupled fluorescence; inhibition, % at 15 µM; 1.1% of 330,000 active; in the data active = inhibition above about 15%
Target sequence (Q9NXA8 whole entry, looked up): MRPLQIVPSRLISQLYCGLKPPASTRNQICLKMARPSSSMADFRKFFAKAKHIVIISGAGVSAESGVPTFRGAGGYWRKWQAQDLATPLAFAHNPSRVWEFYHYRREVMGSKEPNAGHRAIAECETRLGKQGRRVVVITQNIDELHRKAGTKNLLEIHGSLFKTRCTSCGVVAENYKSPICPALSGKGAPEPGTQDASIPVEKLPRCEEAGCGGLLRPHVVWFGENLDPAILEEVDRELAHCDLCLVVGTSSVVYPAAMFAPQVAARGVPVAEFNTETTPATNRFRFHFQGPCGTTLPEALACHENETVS
The depositor's hits bear a star; / = not tested or not shown. Compounds with a hit are over-represented: about 2.8% of the library has one in this group of screens.

SMILES	CDK5 inh	FGF22 binding	PglD DTNB	PvdQ inh	dFosB activator	SIRT5 block
Nc1nonc1-n1nnc(C(=O)N/N=C/c2ccc(OCc3ccccc3)cc2)c1COc1ccc(F)cc1	1	-1	3	-16	0	-4
COc1ccccc1/C=C/C(=O)NCC(=O)N/N=C/c1ccc(C)o1	-1	0	/	5	-10	100*
CC(C)CCOc1ccc(C(=O)N2CCCC2C(=O)O)cc1 (stereo not drawn)	-1	0	/	8	-4	17*
CC1CN(c2ccc([N+](=O)[O-])c(NCCOc3ccc(Cl)cc3)c2)CC(C)N1 (stereo not drawn)	2	0	-3	-6	37*	-4
Cc1onc(-c2c(F)cccc2Cl)c1C(=O)OCC(=O)NC(=O)NCC(C)C	2	43*	/	-7	-11	1
CO[C@H]1CN(C)C(=O)c2cc(NS(C)(=O)=O)ccc2OC[C@@H](C)N(CC2CC2)C[C@@H]1C	/	0	-3	/	/	-4
C[C@H](CO)N1C[C@H](C)[C@H](CN(C)S(=O)(=O)c2cccs2)Oc2c(NC(=O)C3CCCCC3)cccc2C1=O	/	0	-1	/	/	17*
COc1ccc(Cl)cc1S(=O)(=O)N1CCCC1=O	-3	43*	/	-19	3	3
Cc1noc(C)c1S(=O)(=O)Nc1ccc2c(c1)C(=O)N([C@H](C)CO)C[C@@H](C)[C@@H](CN(C)S(=O)(=O)c1cn(C)cn1)O2	/	0	-1	/	/	-5
COc1ccc(-n2c(SCC(=O)O)nc3sc4c(c3c2=O)CCC4)cc1	1	0	0	-8	1	1
Cc1ccc(S(=O)(=O)N2CC[C@H]3[C@@H](CO)N(C)c4ccc(C#Cc5cccnc5)cc4[C@H]32)cc1	/	0	0	/	/	/
O=C(CNC(=O)Cn1cnc2sc3c(c2c1=O)CCCC3)NCc1ccccn1	-1	0	-3	3	1	1
Cc1ccc(N=c2c([N+](=O)[O-])nn(-c3ccc4c(c3)OCCO4)n2O)cc1F	0	43*	/	-11	2	-1
Cc1ccc(S(=O)(=O)Nc2ccc3c(c2)C(=O)N([C@H](C)CO)C[C@@H](C)[C@H](CN(C)C(=O)Nc2ccc(F)cc2)OCCCC[C@H](C)O3)cc1	/	0	4	/	/	21*
O=C(Cc1n[nH]c(=O)[nH]c1=O)N/N=C/c1ccccc1	1	/	6	0	3	/
CC(=O)Nc1ccc(S(=O)(=O)N2CCN(Cc3ccccc3[N+](=O)[O-])CC2)cc1	0	44*	/	-1	3	0
CCNC(=O)C1(C)CCCN(C(=O)c2sc(-c3ccccc3)nc2C)C1 (stereo not drawn)	/	43*	-2	/	/	/
CC(=O)c1cccc(NC(=O)CSc2n[nH]c(=O)n2C2CC2)c1	1	43*	0	3	1	/
COC(=O)c1ccc(N2NC(=O)/C(=C/c3ccc(-c4ccc(Cl)c(C(=O)O)c4)o3)C2=O)cc1	1	1	/	1	-6	23*
CO[C@H]1CN(C)C(=O)c2ccc(NC(=O)c3cnccn3)cc2OC[C@@H](C)N(C(C)=O)C[C@@H]1C	/	0	-1	/	/	-17
C[C@@H]1CCCCO[C@H](CN(C)C(=O)NC2CCCCC2)[C@@H](C)CN([C@H](C)CO)C(=O)c2cc(N(C)C)ccc2O1	/	-1	0	/	/	3
Nc1nc(SCCO)[nH]c(=O)c1NC(=O)c1ccccc1F	1	44*	1	-12	-3	0
COc1ccc(C=C(C#N)C(=O)c2ccccc2)cc1	/	0	/	/	/	/
C[C@H]1CN([C@@H](C)CO)C(=O)Cc2cc(NS(=O)(=O)c3cccs3)ccc2O[C@H]1CN(C)CC1CC1	/	0	14	/	/	7
COc1cccc(C(=O)Oc2ccc(/C=N/NC(=O)c3ccncc3)cc2OC)c1	3	0	3	-7	-10	21*
SMILES	CDK5 inh	FGF22 binding	PglD DTNB	PvdQ inh	dFosB activator	SIRT5 block
CC(C)(C)c1ccc(C(=O)c2c[nH]c(C(=O)NCCCN3CCOCC3)c2)cc1	1	/	1	-5	-7	/
CCn1nccc1C(=O)Nc1ccccc1OC	-1	0	-1	-14	-2	-2
CCOCCCNC(=O)c1ccc2c(c1)ncn2C1CCCC1	-1	/	6	-12	0	/
COc1ccccc1NC(=O)N1CC[C@H]2[C@@H]1c1cc(-c3ccccc3)ccc1N(C)[C@H]2CO	/	0	-2	/	/	2
C[C@@H]1CN([C@H](C)CO)C(=O)Cc2cc(NS(=O)(=O)c3ccccc3)ccc2O[C@H]1CN(C)Cc1ccc(-c2ccccc2)cc1	/	0	-4	/	/	15*
CCCOc1ccc2c(c1)C(=NN=C(N)N)c1cc(OCCC)ccc1-2	2	0	5	4	35*	0
COc1ccc(S(=O)(=O)N(C)C[C@H]2OCCCC[C@H](C)Oc3ccc(NC(=O)Nc4ccc(F)cc4)cc3C(=O)N([C@H](C)CO)C[C@@H]2C)cc1	/	0	0	/	/	17*
CO[C@H]1CN(C)C(=O)c2cc(NC(C)=O)ccc2OC[C@H](C)N(C(=O)c2ccc(F)cc2)C[C@@H]1C	/	0	0	/	/	-3
O=C(NCc1ccc(Cl)cc1)c1ccc2c(=O)n(CC3CCCO3)c(=S)[nH]c2c1 (stereo not drawn)	-2	0	7	-1	12	16*
O=C(CC1C(=O)NCCN1Cc1ccc(-c2ccccc2)cc1)NCCc1ccccn1 (stereo not drawn)	-1	0	/	-7	-4	0
CC(C)c1cc(CNC(=O)CCc2nnc(CCCc3ccccc3)o2)on1	3	43*	/	-11	-2	1
C[C@@H]1CCCCO[C@@H](CN(C)C(=O)CCCN(C)C)[C@H](C)CN([C@@H](C)CO)C(=O)c2cc(NS(=O)(=O)c3cccs3)ccc2O1	/	1.3*	-1	/	/	-3
COc1ccccc1NC(=S)NC12CN3CN(CN(C3)C1)C2	-1	/	/	-23	-3	-3
CSC1=N/C(=C\c2c(F)cccc2Cl)C(=O)S1	0	/	/	-9	3	/
C[C@H](CO)N1C[C@H](C)[C@H](CN(C)C(=O)Nc2ccc(C(F)(F)F)cc2)Oc2c(NS(C)(=O)=O)cccc2C1=O	/	0	-1	/	/	1
O=C(NCCc1ccccc1)C1CCN(S(=O)(=O)c2cccs2)CC1	2	/	3	6	-2	/
C[C@H](CO)N1C[C@H](C)[C@H](CN(C)C(=O)Cc2ccccc2)OCc2ccccc2-c2c(n(C)c3ccccc23)C1=O	/	/	-1	/	/	/
CCc1ccc(CN(C)CCc2ccccn2)cc1	-2	0	0	3	0	21*
C[C@@H]1CCCCO[C@@H](CN(C)S(=O)(=O)c2ccc(F)cc2)[C@H](C)CN([C@@H](C)CO)C(=O)c2cc(NC(=O)Nc3ccc4c(c3)OCO4)ccc2O1	/	0	0	/	/	21*
O=C(/C=C/c1ccc(O)cc1)c1ccccc1	18	1.3*	/	-7	-3	2
OCCC1CN(Cc2nc(-c3ccccc3)cs2)CCN1Cc1ccc(F)cc1 (stereo not drawn)	1	43*	6	-8	-5	3
Clc1cc(Br)ccc1OCCN1CCOCC1	0	0	-4	-2	-6	26*
